Experimental data: the supplement of paper PMC13380429

Legend:
[1] = system: Vero E6 infected with SARS-CoV-2; test: morphology score (similarity to uninfected cells); higher = more like uninfected cells; conditions: 24 h
[2] = system: Vero E6 infected with SARS-CoV-2; test: SARS-CoV-2 infection rate relative to infected DMSO; higher = more infection, active = 60 or less; conditions: 24 h

## Cn1cnc2c1c(=O)[nH]c(=O)n2C [theobromine] (10 µM)
[1]
  morphology score: 0.00515
[2]
  SARS-CoV-2 infection rate: 108% (inactive)

## COc1cnc(NS(=O)(=O)c2ccc(N)cc2)nc1 [sulfameter] (10 µM)
[1]
  morphology score: 0.131
[2]
  SARS-CoV-2 infection rate: 111% (inactive)

## COC1=CC(=O)C[C@@H](C)[C@]12Oc1c(Cl)c(OC)cc(OC)c1C2=O [griseofulvin] (10 µM)
[1]
  morphology score: 0.0707
[2]
  SARS-CoV-2 infection rate: 104% (inactive)

## N[C@]1(C(=O)O)CC[C@@H](C(=O)O)C1 (10 µM)
[1]
  morphology score: 0.188
[2]
  SARS-CoV-2 infection rate: 82% (inactive)

## CN1C(=O)N(c2cc(Cl)cc(Cl)c2)C(=O)[C@]12CN(c1ccc(C(=O)O)cn1)C[C@H]2c1ccc(C#N)cc1 (10 µM)
[1]
  morphology score: 0.0204
[2]
  SARS-CoV-2 infection rate: 114% (inactive)

## Oc1cccc(O)c1 [resorcinol] (10 µM)
[1]
  morphology score: 0.0503
[2]
  SARS-CoV-2 infection rate: 110% (inactive)

## Oc1cc(Cl)ccc1Oc1ccc(Cl)cc1Cl [triclosan] (10 µM)
[1]
  morphology score: 0.237
[2]
  SARS-CoV-2 infection rate: 95% (inactive)

## Cc1cc(CCC[C@H](CC(=O)NO)C(=O)N[C@H](C(=O)N[C@H](C)c2ccccc2)C(C)(C)C)ccc1-c1ccccc1 (0.833333 µM)
[1]
  morphology score: -0.0923
[2]
  SARS-CoV-2 infection rate: 102% (inactive)

## CCCOC(=O)c1ccccc1 [propyl-benzoate] (10 µM)
[1]
  morphology score: 0.105
[2]
  SARS-CoV-2 infection rate: 90% (inactive)

## O=C1OC(OC(=O)c2cccnc2Nc2cccc(C(F)(F)F)c2)c2ccccc21 (configuration not stated) [talniflumate] (10 µM)
[1]
  morphology score: -0.0899
[2]
  SARS-CoV-2 infection rate: 108% (inactive)

## C=C[C@@]1(C)CC(=O)[C@]2(O)[C@@]3(C)[C@@H](O)CCC(C)(C)[C@@H]3[C@H](O)[C@H](OC(C)=O)[C@@]2(C)O1 [colforsin] (10 µM)
[1]
  morphology score: 0.455
[2]
  SARS-CoV-2 infection rate: 83% (inactive)
